Results filed as inconclusive are left out. Activity calls are given as the source filed them. Unless noted, calls come from the whole dose curve.
Columns and labels:
[1] = molecular target: Peroxisome proliferator-activated receptor delta (Homo sapiens) (UniProt Q03181); assay: qHTS assay to identify small molecule agonists of the peroxisome proliferator-activated receptor delta (PPARd) signaling pathway (AID 743212)
Procedure, shortened: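 HEK293H UAS-bla reporter cells, human PPARd system; compounds delivered in DMSO after 5 h plating, then at 37 C. Beta-lactamase FRET read, 2 h RT substrate step.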

[2] = qHTS assay to identify small molecule antagonists of the peroxisome proliferator-activated receptor delta (PPARd) signaling pathway - cell viability counter screen (AID 743213; active = well fitted curve in the direction sought with a large enough effect in the repeat runs; an effect the other way counts as inactive or inconclusive; note: nearly all actives have a fitted effect of over 50% in size)
Procedure, shortened: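 HEK293H PPARd UAS-bla cells, 5 h pre-incubation, compound + L165041 300 nM final, 17 h 37 C; B/G FRET substrate 2 h RT; then CellTiter-Glo 30 min RT, luminescence.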

[3] = molecular target: Peroxisome proliferator-activated receptor delta (Homo sapiens) (UniProt Q03181); assay: qHTS assay to identify small molecule antagonists of the peroxisome proliferator-activated receptor delta (PPARd) signaling pathway (AID 743215; active = well fitted inhibition curve with a large enough effect in the signal ratio in the repeat runs, not every such curve was filed as active; the % refers to the signal ratio;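 note: cells stimulated with agonist L165041 at 300 nM final during compound exposure; series mostly up to about 62 µM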)
Procedure, shortened: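 PPARd-bla HEK293H cells (UAS-bla reporter) preincubated 5 h, then given compound plus 300 nM final L165041 agonist for 17 h at 37 C. Beta-lactamase activity read by LiveBLAzer B/G FRET substrate fluorescence after 2 h at room temperature.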

[4] = qHTS assay to identify small molecule agonists of the farnesoid-X-receptor (FXR) signaling pathway - cell viability counter screen (AID 743218; active = well fitted curve in the direction sought with a large enough effect in the repeat runs; an effect the other way counts as inactive or inconclusive; note: nearly all actives have a fitted effect of over 45% in size)
Procedure, shortened: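 FXR-UAS-bla HEK 293T cells exposed to compounds for 16 h at 37C. Cytotoxicity read in the same wells by CellTiter-Glo luminescence after 30 min at room temperature, following the beta-lactamase FRET read.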

[5] = qHTS assay to identify small molecule antagonists of the farnesoid-X-receptor (FXR) signaling pathway - cell viability counter screen (AID 743221; active = well fitted cell-killing curve with a large enough effect in the repeat runs, not every such curve was filed as active; note: nearly all actives have a fitted effect of over 50% in size)
Procedure, shortened: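 Cytotoxicity is taken from ATP luminescence (CellTiter-Glo, 30 min, room temperature) in FXR-bla HEK 293T cells previously incubated 16 h at 37 C with compound and chenodeoxycholic acid at 50 uM final.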

[6] = molecular target: Vitamin D3 receptor (Homo sapiens) (UniProt P11473); assay: qHTS assay to identify small molecule agonists of the vitamin D receptor (VDR) signaling pathway (AID 743222)
Procedure, shortened: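 VDR-bla cells plated 4 h at 37 C, then exposed to compounds for 16 h at 37 C. Beta-lactamase reporter activity measured by fluorescence after 2 h room-temperature loading with LiveBLAzer B/G FRET substrate.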

[7] = qHTS assay to identify small molecule agonists of the vitamin D receptor (VDR) signaling pathway - cell viability counter screen (AID 743224; active = well fitted curve in the direction sought with a large enough effect in the repeat runs; an effect the other way counts as inactive or inconclusive; note: series mostly up to about 63 µM; nearly all actives have a fitted effect of over 50% in size)
Procedure, shortened: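 VDR-bla cells, 4 h after plating, exposed to compounds for 16 h at 37C; viability then read in the same wells as CellTiter-Glo luminescence after 30 min at room temperature, following the bla FRET read.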

[8] = qHTS assay to identify small molecule antagonists of the vitamin D receptor (VDR) signaling pathway - cell viability counter screen (AID 743225; active = well fitted curve in the direction sought with a large enough effect in the repeat runs; an effect the other way counts as inactive or inconclusive; note: nearly all actives have a fitted effect of over 50% in size)
Procedure, shortened: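 Same-well multiplex: following 16 h treatment of HEK 293T cells carrying a UAS-driven beta-lactamase reporter with compound and agonist (3 nM final), and a 2 h FRET substrate step, CellTiter-Glo was added and luminescence read after 30 min.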

[9] = qHTS assay to identify small molecule agonists of the NFkB signaling pathway (AID 1159509; active = well fitted curve in the direction sought with a large enough effect in the signal ratio in the repeat runs, not every such curve was filed as active; the % refers to the signal ratio; note: series mostly up to about 61 µM)
Procedure, shortened: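 NFkB-bla ME-180 cells with a beta-lactamase reporter under an NF-kB response element were plated overnight, treated with compounds in DMSO for 5 hr at 37 C, then loaded with FRET substrate for 1.5 hr at room temperature.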

[10] = qHTS assay to identify small molecule agonists of the NFkB signaling pathway - cell viability counter screen (AID 1159515); note: series mostly up to about 61 µM; nearly all actives have a fitted effect of over 55% in size
Procedure, shortened: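 NFkB-bla ME-180 cells, 2,000/well, plated overnight at 37 C; compound added for 5 hr at 37 C. Viability read in the same wells as the bla reporter, by CellTiter-Glo luminescence after 30 min at room temperature.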

[11] = qHTS assay to identify small molecule agonists of the endoplasmic reticulum stress response signaling pathway (AID 1159516; active = well fitted activation curve with a large enough effect in the signal ratio in the repeat runs, not every such curve was filed as active; the % refers to the signal ratio)
Procedure, shortened: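 CellSensor ESRE-bla HeLa cells, 1,500 per well, plated overnight, then exposed to compounds for 5 hr at 37 C. Beta-lactamase reporter read with LiveBLAzer B/G FRET substrate after 2 hr at room temperature, 405 nm excitation, 460 and 530 nm emission.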

[12] = qHTS assay to identify small molecule agonists of the endoplasmic reticulum stress response signaling pathway - cell viability counter screen (AID 1159517)
Procedure, shortened: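 Cells, HeLa ESRE-bla; density, 1,500/well; dosing, 5 hr at 37 C, 5% CO2; readout, CellTiter-Glo luminescence after 30 min RT.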

[13] = qHTS assay to identify small molecule antagonists of the retinoid-related orphan receptor gamma (ROR-gamma) signaling pathway - cell viability counter screen (AID 1159520; active = well fitted curve in the direction sought with a large enough effect in the repeat runs; an effect the other way counts as inactive or inconclusive; note: nearly all actives have a fitted effect of over 50% in size)
Procedure, shortened: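 Cytotoxicity was read from cellular ATP (CellTiter-Glo luminescence) after 16 hr at 37 C with 1 uM doxycycline induction. The inducer was added 2 hr after compound transfer to Tet-on ROR gamma CHO cells.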

[14] = qHTS assay to identify small molecule agonists of the AP-1 signaling pathway - cell viability counter screen (AID 1159525); note: nearly all actives have a fitted effect of over 55% in size
Procedure, shortened: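 Luminescent ATP readout (Cell Titer Glo, 30 min RT), normalised to DMSO and tetra n-octyl ammonium bromide controls. Cells were ME-180 AP-1-bla in 0.5% dialyzed FBS Opti-MEM, with a 5 h, 37 °C compound exposure.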

[15] = qHTS assay to identify small molecule agonists of the AP-1 signaling pathway (AID 1159526)
[16] = molecular target: Retinoic acid receptor RXR-alpha (Homo sapiens) (UniProt P19793); assay: qHTS assay to identify small molecule agonists of the RXR signaling pathway (AID 1159527); note: nearly all actives have a fitted effect of over 35% in size
Procedure, shortened: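 Compounds in DMSO were added to RXR-alpha-UAS-bla HEK 293T cells kept in 2% charcoal-stripped serum, and incubated 16 hr at 37 C with 5% CO2. Reporter signal came from a 2 hr B/G FRET substrate step.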

[17] = molecular target: Vitamin D3 receptor (Homo sapiens) (UniProt P11473); assay: qHTS assay to identify small molecule antagonists of the vitamin D receptor (VDR) signaling pathway (AID 743223; active = well fitted inhibition curve with a large enough effect in the signal ratio in the repeat runs, not every such curve was filed as active; the % refers to the signal ratio)
Procedure, shortened: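 Quantitative HTS in VDR-bla reporter cells stimulated with 1alpha,25-dihydroxyvitamin D3, 3 nM final. Compound exposure 16 h, 37C, 5% CO2. Read-out: beta-lactamase FRET substrate fluorescence, 2 h RT.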

[18] = molecular target: Bile acid receptor (Homo sapiens) (UniProt Q96RI1); assay: qHTS assay to identify small molecule agonists of the farnesoid-X-receptor (FXR) signaling pathway (AID 743220; active = well fitted activation curve with a large enough effect in the signal ratio in the repeat runs, not every such curve was filed as active; the % refers to the signal ratio)
Procedure, shortened: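 Beta-lactamase reporter under UAS control in GeneBLAzer FXR HEK 293T cells (5000/well) measured with LiveBLAzer FRET substrate after 2 h at room temperature. Compound exposure lasted 16 h at 37C.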

[19] = molecular target: Bile acid receptor (Homo sapiens) (UniProt Q96RI1); assay: qHTS assay to identify small molecule antagonists of the farnesoid-X-receptor (FXR) signaling pathway (AID 743217; active = well fitted inhibition curve with a large enough effect in the signal ratio in the repeat runs, not every such curve was filed as active; the % refers to the signal ratio)
Procedure, shortened: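 FXR-UAS-bla HEK 293T cells (beta-lactamase reporter) given compound plus chenodeoxycholic acid (50 uM final), 16 h at 37C. LiveBLAzer B/G FRET substrate added for 2 h at room temperature; fluorescence read.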

Measured: Potency

Sequence of Peroxisome proliferator-activated receptor delta (Homo sapiens) (Q03181 whole entry, looked up): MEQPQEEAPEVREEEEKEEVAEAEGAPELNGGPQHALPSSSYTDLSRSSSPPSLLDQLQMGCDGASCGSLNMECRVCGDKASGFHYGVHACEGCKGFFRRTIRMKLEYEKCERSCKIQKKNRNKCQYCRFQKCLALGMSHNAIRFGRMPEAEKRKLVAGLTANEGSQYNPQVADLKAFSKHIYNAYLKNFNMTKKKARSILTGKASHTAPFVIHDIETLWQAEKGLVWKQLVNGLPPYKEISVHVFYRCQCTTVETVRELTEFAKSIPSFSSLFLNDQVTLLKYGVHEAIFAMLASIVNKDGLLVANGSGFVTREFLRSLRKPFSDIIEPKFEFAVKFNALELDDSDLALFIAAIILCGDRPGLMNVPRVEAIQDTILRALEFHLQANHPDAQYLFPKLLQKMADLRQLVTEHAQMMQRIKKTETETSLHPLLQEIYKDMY
Sequence of Retinoic acid receptor RXR-alpha (Homo sapiens) (P19793 whole entry, looked up): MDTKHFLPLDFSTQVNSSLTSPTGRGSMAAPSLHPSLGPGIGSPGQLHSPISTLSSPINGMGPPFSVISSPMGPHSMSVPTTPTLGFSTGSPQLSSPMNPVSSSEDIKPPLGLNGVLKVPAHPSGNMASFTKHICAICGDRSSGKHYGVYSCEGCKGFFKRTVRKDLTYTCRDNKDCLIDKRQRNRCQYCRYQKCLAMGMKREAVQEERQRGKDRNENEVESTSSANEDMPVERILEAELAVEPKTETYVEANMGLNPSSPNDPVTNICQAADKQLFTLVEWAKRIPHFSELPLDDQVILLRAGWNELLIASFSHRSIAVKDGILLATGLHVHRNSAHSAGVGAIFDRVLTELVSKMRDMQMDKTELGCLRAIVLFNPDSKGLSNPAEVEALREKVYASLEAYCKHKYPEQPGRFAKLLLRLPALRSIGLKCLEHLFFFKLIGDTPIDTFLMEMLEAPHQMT
Sequence of Vitamin D3 receptor (Homo sapiens) (P11473 whole entry, looked up): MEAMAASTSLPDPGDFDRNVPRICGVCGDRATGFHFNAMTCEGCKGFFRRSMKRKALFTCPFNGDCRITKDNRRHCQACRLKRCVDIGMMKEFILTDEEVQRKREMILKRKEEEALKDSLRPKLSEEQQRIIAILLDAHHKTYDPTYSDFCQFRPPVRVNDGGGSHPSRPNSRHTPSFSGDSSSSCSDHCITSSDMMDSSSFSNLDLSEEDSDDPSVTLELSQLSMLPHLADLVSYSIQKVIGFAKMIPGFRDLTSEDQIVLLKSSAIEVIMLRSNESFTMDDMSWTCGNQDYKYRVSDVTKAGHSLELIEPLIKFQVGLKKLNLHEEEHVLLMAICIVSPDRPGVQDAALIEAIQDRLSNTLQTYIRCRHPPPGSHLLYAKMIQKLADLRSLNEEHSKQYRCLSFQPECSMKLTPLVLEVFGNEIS
Sequence of Bile acid receptor (Homo sapiens) (Q96RI1 whole entry, looked up): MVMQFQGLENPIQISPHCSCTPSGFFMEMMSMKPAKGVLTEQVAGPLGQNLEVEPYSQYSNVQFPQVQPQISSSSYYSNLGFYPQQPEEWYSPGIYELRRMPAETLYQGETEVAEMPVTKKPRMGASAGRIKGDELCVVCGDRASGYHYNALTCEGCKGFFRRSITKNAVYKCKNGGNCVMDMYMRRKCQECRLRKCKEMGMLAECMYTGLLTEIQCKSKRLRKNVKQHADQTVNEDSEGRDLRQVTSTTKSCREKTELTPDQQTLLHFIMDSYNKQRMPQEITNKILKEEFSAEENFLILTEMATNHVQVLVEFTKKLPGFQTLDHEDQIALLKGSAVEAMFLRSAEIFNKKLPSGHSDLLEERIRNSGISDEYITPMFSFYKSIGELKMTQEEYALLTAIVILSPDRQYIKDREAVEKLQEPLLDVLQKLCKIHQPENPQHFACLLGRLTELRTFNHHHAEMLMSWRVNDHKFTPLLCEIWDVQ

Oc1c(Cl)cccc1Cl
not listed: [17] | [18] | [19]
inactive: all other assays above

COC(=O)c1ccccc1S(=O)(=O)NC(=O)Nc1nc(C)cc(C)n1
not listed: [1] | [3] | [18] | [19]
inactive: all other assays above

CC(=O)[C@H]1CC[C@H]2[C@@H]3CC[C@H]4C[C@H](O)CC[C@]4(C)[C@H]3C(=O)C[C@]12C
not listed: [17] | [19]
inactive: all other assays above

CCc1cc2c(s1)-n1c(C)nnc1CN=C2c1ccccc1Cl
not listed: [17] | [18]
inactive: all other assays above

CC(C)(C)C(=O)C(Oc1ccc(Cl)cc1)n1cncn1 (centres undefined)
not listed: [2] | [16] | [17] | [18] | [19]
inactive: all other assays above

ClC(Cl)Br
not listed: [17] | [18] | [19]
inactive: all other assays above

CCOC(=O)C1(c2ccccc2)CCN(CCc2ccc(N)cc2)CC1
not listed: [2] | [18] | [19]
inactive: all other assays above

Cc1ccccc1CO[C@@H]1C[C@@]2(C(C)C)CC[C@]1(C)O2
not listed: [18] | [19]
inactive: all other assays above

Nc1ccccc1Cl
not listed: [7] | [17] | [19]
inactive: all other assays above

CCC1(c2ccccc2)C(=O)NC(=O)NC1=O
not listed: [1] | [18] | [19]
inactive: all other assays above

c1ccc(N2CCNCC2)cc1
not listed: [1] | [3] | [4] | [17] | [19]
inactive: all other assays above

— PubChem BioAssay (Tox21)
